In test [1] the test system is PRMT1 (protein arginine N-methyltransferase 1). The experiment in a line: PRMT1 binders on small-molecule microarrays, primary screen, biochemical, small-molecule microarray, 635 nm fluorescence (AID 1088).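 Further: binding of Prmt1 protein to compounds spotted on small-molecule microarray slides.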 As to conditions: small-molecule microarray binding, higher = more signal.
Test [2] can be described thus: yeast growth modulation, basal conditions, primary screen, YJM789 clinical isolate, OD600, 24 h (AID 1089).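 Further: growth of clinical yeast isolate S. cerevisiae YJM 789 seeded 1000 cells per well; test concentration not given here.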 To be noted: S. cerevisiae YJM789 growth, higher = more signal, called active from +8 up or from −8 down.
Test [3] in a line: fission yeast growth modulation, primary screen, strain 972, OD600, 24 h, no modulator (AID 1090).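 Further: basal condition with compound alone and no growth modifier present; test concentration not given here.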 To be noted: S. pombe 972 growth, higher = more signal, called active from +8 up or from −8 down.
Test [4] can be described thus: S. cerevisiae growth modulation with rapamycin, primary screen, strain BY4716, OD600, 96 h (AID 1091). Further: test concentration not given here. To be noted: higher = more signal, called active from +8 up or from −8 down.
Test [5] has as its target Torsin-1A-interacting protein 2 (Homo sapiens) (UniProt Q8NFQ8). The test is described as follows: LULL1 binders on small-molecule microarray, primary screen, cell lysate, human LULL1 lysate, 635/667 nm fluorescence (AID 1092).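 Further: probe is lysate of COS7 cells overexpressing human LULL1; score merges per-feature 667 nm fluorescence with signal-to-noise.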 As to conditions: hLULL1 lysate binding, 635 nm fluorescence, higher = more signal.
Test [6] in a line: E. coli growth modulation, two-sided OD650, primary screen, E. coli filamentation project, strain DRC41, 24 h (AID 1093).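 Further: MC1000 strain lacking acrAB efflux and sulA so SOS filamentation is blocked; test concentration not given here.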 As to conditions: OD650, 24 h, higher = more signal, called active from +8 up or from −8 down.
The nature of test [7]: small-molecule microarray binders of probe aLefty2, primary screen, biochemical, biotinylated probe, 635/667 nm fluorescence (AID 1094).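 Further: score merges spot fluorescence near 667 nm with spot signal-to-noise ratio.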 As to conditions: higher = more signal.
The test system of test [8] is Noggin (protein binding on small-molecule microarray). The experiment in a line: Noggin binders on small-molecule microarray, primary screen, biochemical, 635/667 nm fluorescence (AID 1095).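 Further: score merges 667 nm feature fluorescence with signal to noise over triplicate slides.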 As to conditions: 635 nm fluorescence, higher = more signal.
Test [9] deals with Neurogenic locus notch homolog protein 3 (Homo sapiens) (UniProt Q9UM47). The experiment in a line: NOTCH3 binders on small-molecule microarray, primary screen, biochemical, 635/667 nm fluorescence (AID 1096). As to conditions: NOTCH3 binding, 635 nm fluorescence, higher = more signal.
Test [10] in a line: small-molecule microarray binders of probe aEGFR, primary screen, biochemical, biotinylated probe, 635/667 nm fluorescence (AID 1097).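 Further: probe is a biotinylated anti-EGFR antibody binding compounds printed on slides; score combines fluorescence near 667 nm and signal to noise of each spot.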 As to conditions: higher = more signal.
Test [11] deals with Plasmodium falciparum Sir2 (PF13_0152, Sir2A). The experiment in a line: pfSir2 binders on small-molecule microarrays, primary screen, biochemical, small-molecule microarray, 635 nm fluorescence (AID 1098).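 Further: score merges spot fluorescence intensity with its signal-to-noise ratio.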 As to conditions: small-molecule microarray binding, fluorescence 635 nm; higher = more signal.
Test [12] in a line: small-molecule microarray binders of probe aDKK1, primary screen, biochemical, biotinylated probe, 635/667 nm fluorescence (AID 1099).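 Further: score merges 667nm spot fluorescence with signal to noise across triplicate slides; reference of the scale not given here.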 As to conditions: higher = more signal.
Test [13] can be described thus: small-molecule microarray binders of probe aCHRDL2, primary screen, biochemical, biotinylated probe, 635/667 nm fluorescence (AID 1100). To be noted: higher = more signal.
A short description of test [14]: splicing luciferase reporter signal modulators, primary screen, spliceosome inhibition project, cell-based, HEK293, splice +/- reporter (AID 1101).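 Further: HEK293 cells carrying a splicing-competent luciferase reporter gene; test concentration not given here.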 As to conditions: luminescence, 24 h, higher = more signal, called active from +8 up or from −8 down. (In a reporter assay the amount or activity of a reporter protein is the signal.)
Test [15] has as its target Fibroblast growth factor 10 (Homo sapiens) (UniProt O15520). The test is described as follows: FGF10 binders on small-molecule microarrays, primary screen, biochemical, small-molecule microarray, 635 nm fluorescence (AID 1102). To be noted: FGF10 binding, fluorescence 635 nm, higher = more signal.
Test [16] concerns glycogen synthase kinase-3 (GSK3A per assay name; protocol says GSK3B). The experiment in a line: GSK3 binders on small-molecule microarrays, primary screen, biochemical, small-molecule microarray, 635 nm fluorescence, GSK3A (AID 1103). Further: the record names both GSK3A and GSK3B. To be noted: small-molecule microarray binding, fluorescence 635 nm; higher = more signal.
In test [17] the target is Epidermal growth factor receptor (Homo sapiens) (UniProt P00533). The experiment in a line: EGFR binders on small-molecule microarrays, primary screen, biochemical, small-molecule microarray, 635 nm fluorescence (AID 1104).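 Further: score merges 667 nm emission intensity with spot signal to noise over triplicate slides.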 To be noted: EGFR binding, higher = more signal.
The target in test [18] is Follistatin-related protein 3 (Homo sapiens) (UniProt O95633). The experiment in a line: FSTL3 binders on small-molecule microarrays, primary screen, biochemical, small-molecule microarray, 635 nm fluorescence (AID 1105).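 Further: score merges emission near 667 nm and signal to noise per printed spot across three slides.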 As to conditions: FSTL3 binding, higher = more signal.
In test [19] the target is Dickkopf-related protein 1 (Homo sapiens) (UniProt O94907). The test is described as follows: DKK1 binders on small-molecule microarrays, primary screen, biochemical, small-molecule microarray, 635 nm fluorescence scan (AID 1106).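 Further: score merges emission near 667 nm with signal to noise over three replicate slides.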 To be noted: DKK1 binding, higher = more signal.
Test [20] relates to Inhibin beta A chain (activin A). The experiment in a line: INHBA (activin A) binders on microarrays, primary screen, biochemical, small-molecule microarray, 635 nm fluorescence scan (AID 1107).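 Further: mouse activin A protein probed at 4.33 µg/mL on printed slides; score merges bound-protein fluorescence near 667 nm with spot signal-to-noise.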 To be noted: small-molecule microarray binding, higher = more signal.

The values that follow come from PubChem BioAssay.

Each structure is given as a SMILES string. Activity calls are given as the source filed them.

Sequence of Dickkopf-related protein 1 (Homo sapiens) (O94907 whole entry, looked up): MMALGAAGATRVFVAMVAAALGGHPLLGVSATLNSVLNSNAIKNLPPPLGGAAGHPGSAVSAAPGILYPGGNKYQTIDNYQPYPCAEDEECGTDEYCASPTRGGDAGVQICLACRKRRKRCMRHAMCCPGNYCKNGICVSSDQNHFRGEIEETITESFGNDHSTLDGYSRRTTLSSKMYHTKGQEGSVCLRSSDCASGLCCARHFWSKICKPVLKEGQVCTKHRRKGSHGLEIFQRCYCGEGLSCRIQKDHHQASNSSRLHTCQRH
Sequence of Torsin-1A-interacting protein 2 (Homo sapiens) (Q8NFQ8 whole entry, looked up): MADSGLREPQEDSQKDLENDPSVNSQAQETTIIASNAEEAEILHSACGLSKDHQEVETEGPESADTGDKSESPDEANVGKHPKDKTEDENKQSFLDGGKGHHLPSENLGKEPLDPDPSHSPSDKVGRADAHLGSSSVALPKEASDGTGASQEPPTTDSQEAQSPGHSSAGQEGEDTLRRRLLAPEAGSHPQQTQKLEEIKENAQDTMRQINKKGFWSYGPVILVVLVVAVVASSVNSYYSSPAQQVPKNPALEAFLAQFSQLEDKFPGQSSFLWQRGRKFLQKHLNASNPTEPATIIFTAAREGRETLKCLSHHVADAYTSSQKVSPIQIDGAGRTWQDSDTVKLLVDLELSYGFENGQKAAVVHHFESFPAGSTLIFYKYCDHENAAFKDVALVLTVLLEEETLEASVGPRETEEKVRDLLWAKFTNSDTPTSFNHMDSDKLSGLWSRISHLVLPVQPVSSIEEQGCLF
Sequence of Follistatin-related protein 3 (Homo sapiens) (O95633 whole entry, looked up): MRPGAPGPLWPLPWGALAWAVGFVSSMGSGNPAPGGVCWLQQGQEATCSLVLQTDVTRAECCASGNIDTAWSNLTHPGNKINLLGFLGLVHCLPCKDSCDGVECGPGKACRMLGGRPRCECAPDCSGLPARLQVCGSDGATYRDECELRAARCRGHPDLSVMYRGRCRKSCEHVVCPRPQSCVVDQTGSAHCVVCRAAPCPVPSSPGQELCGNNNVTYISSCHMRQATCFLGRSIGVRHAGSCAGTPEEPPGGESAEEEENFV
Sequence of Neurogenic locus notch homolog protein 3 (Homo sapiens) (Q9UM47 whole entry, looked up): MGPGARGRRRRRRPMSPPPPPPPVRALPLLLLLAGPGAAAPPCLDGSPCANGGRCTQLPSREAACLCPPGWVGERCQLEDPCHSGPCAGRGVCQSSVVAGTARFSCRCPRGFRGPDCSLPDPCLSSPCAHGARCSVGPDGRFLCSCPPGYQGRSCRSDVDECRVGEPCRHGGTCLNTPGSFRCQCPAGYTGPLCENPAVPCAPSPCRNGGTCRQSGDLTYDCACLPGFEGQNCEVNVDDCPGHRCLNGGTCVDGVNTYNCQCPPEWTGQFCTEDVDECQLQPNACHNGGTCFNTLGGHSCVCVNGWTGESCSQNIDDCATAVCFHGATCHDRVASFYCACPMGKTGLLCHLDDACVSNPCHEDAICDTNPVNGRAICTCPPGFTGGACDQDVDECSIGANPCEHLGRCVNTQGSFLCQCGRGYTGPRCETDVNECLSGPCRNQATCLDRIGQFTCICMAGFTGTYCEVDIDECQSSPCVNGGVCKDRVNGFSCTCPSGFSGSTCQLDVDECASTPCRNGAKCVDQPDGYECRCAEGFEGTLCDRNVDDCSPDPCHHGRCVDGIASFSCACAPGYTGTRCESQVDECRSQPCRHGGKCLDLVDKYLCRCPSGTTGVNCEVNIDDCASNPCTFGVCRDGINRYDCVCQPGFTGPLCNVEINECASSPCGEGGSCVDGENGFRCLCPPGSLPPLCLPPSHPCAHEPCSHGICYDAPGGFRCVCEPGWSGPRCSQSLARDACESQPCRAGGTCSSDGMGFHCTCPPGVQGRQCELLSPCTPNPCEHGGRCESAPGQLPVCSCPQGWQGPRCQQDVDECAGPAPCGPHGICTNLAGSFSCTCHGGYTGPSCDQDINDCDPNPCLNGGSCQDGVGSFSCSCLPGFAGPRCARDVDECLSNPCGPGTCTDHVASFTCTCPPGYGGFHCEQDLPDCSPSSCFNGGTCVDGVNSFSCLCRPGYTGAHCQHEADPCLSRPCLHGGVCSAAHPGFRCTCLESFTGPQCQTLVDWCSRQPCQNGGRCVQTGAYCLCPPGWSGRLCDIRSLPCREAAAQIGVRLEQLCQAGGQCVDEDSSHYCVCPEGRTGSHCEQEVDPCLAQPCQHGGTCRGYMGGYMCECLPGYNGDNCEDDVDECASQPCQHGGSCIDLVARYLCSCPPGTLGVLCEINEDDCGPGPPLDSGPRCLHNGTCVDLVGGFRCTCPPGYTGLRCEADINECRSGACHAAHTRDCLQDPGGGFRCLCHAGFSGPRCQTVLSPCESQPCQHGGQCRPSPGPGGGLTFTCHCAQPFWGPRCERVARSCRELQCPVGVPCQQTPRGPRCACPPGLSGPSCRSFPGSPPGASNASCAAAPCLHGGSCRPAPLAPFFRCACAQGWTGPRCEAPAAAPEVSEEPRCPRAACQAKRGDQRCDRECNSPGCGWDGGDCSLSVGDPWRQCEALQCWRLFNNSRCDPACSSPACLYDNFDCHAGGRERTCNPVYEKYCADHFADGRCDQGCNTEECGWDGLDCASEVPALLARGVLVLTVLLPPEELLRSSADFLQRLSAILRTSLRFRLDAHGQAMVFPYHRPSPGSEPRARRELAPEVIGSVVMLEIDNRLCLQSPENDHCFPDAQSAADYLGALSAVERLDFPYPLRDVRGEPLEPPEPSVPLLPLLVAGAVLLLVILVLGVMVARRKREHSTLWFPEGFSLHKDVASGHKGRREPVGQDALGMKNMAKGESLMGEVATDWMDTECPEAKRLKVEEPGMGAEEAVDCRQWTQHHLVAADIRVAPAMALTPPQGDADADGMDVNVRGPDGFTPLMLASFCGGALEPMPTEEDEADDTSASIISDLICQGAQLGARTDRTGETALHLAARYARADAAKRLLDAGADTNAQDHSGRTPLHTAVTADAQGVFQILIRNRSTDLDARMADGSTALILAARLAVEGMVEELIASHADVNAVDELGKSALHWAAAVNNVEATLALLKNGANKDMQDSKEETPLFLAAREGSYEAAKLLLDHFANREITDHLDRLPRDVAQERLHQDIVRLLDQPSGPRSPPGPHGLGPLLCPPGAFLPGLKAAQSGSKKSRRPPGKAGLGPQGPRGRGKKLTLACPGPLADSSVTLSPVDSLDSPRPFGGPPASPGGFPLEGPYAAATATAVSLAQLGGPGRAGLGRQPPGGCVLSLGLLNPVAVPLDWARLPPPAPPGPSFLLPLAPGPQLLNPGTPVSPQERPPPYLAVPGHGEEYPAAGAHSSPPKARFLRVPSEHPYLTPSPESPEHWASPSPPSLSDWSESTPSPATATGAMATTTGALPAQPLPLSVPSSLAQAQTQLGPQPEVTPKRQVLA
Sequence of Fibroblast growth factor 10 (Homo sapiens) (O15520 whole entry, looked up): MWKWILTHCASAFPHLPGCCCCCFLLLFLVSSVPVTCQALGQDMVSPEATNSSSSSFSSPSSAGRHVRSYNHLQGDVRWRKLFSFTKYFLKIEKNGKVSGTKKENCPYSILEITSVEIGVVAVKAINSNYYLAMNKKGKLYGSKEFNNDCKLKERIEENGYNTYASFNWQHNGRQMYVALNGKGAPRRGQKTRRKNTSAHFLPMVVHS
Sequence of Epidermal growth factor receptor (Homo sapiens) (P00533 whole entry, looked up): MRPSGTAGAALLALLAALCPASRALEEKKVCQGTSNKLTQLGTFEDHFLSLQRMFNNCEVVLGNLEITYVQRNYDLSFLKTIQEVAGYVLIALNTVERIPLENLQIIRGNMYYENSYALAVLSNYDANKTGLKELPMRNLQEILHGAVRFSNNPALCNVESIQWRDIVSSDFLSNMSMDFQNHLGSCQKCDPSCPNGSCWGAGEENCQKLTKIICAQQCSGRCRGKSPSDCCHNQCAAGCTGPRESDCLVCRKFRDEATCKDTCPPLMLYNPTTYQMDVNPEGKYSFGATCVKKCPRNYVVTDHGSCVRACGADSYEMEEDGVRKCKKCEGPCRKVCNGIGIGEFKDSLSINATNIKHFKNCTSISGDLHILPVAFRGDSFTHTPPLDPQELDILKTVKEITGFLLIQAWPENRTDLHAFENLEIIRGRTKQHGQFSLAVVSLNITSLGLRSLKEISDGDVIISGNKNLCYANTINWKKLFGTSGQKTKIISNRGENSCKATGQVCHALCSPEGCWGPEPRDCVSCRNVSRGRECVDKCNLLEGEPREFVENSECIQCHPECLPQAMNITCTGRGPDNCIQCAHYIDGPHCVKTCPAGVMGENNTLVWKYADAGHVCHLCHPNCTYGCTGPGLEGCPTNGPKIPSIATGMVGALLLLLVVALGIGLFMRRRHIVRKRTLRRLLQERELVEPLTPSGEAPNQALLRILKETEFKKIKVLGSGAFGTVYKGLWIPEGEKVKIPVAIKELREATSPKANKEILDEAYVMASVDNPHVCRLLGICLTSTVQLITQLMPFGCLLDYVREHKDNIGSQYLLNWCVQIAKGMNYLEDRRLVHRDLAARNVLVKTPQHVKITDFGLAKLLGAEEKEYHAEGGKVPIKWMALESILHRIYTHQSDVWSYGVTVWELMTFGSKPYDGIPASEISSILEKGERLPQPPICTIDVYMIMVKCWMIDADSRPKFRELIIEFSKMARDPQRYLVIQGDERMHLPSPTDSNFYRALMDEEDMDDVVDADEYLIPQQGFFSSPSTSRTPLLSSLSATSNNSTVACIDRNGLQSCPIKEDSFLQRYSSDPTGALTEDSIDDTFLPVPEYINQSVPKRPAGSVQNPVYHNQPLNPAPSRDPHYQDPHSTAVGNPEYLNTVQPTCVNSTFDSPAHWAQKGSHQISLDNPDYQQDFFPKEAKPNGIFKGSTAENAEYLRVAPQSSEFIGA

In the case of `CCCNC(=O)[C@@H]1c2ccccc2C(=O)N(Cc2ccccc2Cl)[C@H]1c1ccc(CO)cc1`, the composite z-score is 1.55 in test [1]; 2.47 in [5]; 0.102 in test [7]; 0.751 in test [8]; 1.05 in test [9]; 0.116 in [10]. The composite z-score came to 1.67 in test [11]; 0.989 in test [12]; 0.846 in [13]; 0.619 in test [15]; 1.28 in test [16]; 0.192 in test [17]. Besides, the composite z-score in test [18] was determined as 1.34; in [19] it was 0.649; in [20], 0.341. For the same molecule, the z-score in test [2] is -0.0545 (inactive); in test [3], -0.64 (inactive); in test [4] it was 0.152 (inactive); in test [6] it was 2.2 (inactive); in test [14] it was -0.493 (inactive).
As to `CO[C@@H]1COC(=O)[C@H](C)NC(=O)[C@@H](C)COC(=O)CCC[C@H]1C`, the composite z-score in [1] is 1.27; in [5] it was 2.11; in test [7], -0.179; in [8], 0.209; in [9], -0.0217; in test [10], 0.136. For the same molecule, the composite z-score is 0.957 in test [11]; -0.122 in test [12]; -0.554 in test [13]; 0.721 in test [15]; 0.115 in test [16]; 0.429 in test [17]. For the same molecule, the composite z-score in [18] was 1.11; in test [19], 0.705; in test [20], -0.0431. Besides, the z-score was -0.11 (inactive) in test [2]; 0.381 (inactive) in [3]; -1.14 (inactive) in test [4]; -0.183 (inactive) in [6]; 0.494 (inactive) in [14].
As to `COC(=O)[C@@]1(Cc2ccccc2)[C@H]2c3cc(C(=O)N4CCCC4)n(Cc4ccccn4)c3C[C@H]2CN1C(=O)c1ccccc1`, the composite z-score in test [1] is 1.57; in test [5], 4; in test [7] it was 0.614; in test [8], 0.856; in [9] it was 1.14; in test [10], 0.211. For the same molecule, the composite z-score in test [11] is 1.54; in test [12], 1.52; in [13] it was 1.31; in test [15] it was 1.37; in test [16], 1.3; in [17] it was 0.204. The composite z-score in test [18] was 1.41; in [19], 0.166; in test [20] it was 0.456. The z-score in [2] is 0.263 (inactive); in test [3] it was 0.296 (inactive); in test [4] it was 0.513 (inactive); in test [6], -0.301 (inactive); in [14], -2.15 (inactive).
`C=C(/C(=C/C[C@H](OC(=O)c1ccncc1)c1ccc(OCCO)cc1)c1cnc2ccccc2c1)C(C)C`: the composite z-score in test [1] is 1.55; in test [5] it was 1.12; in test [7], -0.0985; in test [8], 1.48; in test [9], 1.03; in [10], -0.0251. For the same molecule, the composite z-score in [11] was 0.933; in test [12], -0.196; in test [13] it was -0.163; in [15], 1.61; in test [16] it was 1.07; in test [17], 1.07. Besides, the results for the composite z-score in [18], in [19] and in test [20] were 1.38, 0.856 and 1.7, respectively. The z-score is -0.442 (inactive) in test [2]; -1.82 (inactive) in test [3]; 0.706 (inactive) in [4]; -0.13 (inactive) in [6]; 0.215 (inactive) in [14].
Turning to `COCCCNC(=O)[C@]1(Cc2ccccc2)N=C(c2ccc(OCCCO)cc2)O[C@@H]1c1ccccc1`, the composite z-score in [1] was 1.44; in test [5], 3.61; in [7], 0.0814; in test [8], 0.468; in [9], 0.129; in test [10] it was -0.0594. The composite z-score in test [11] was 1.73; in test [12], -0.0501; in test [13], 0.755; in test [15], 1.16; in [16] it was 0.618; in [17], -0.578. Further, the composite z-score was -0.351 in test [18], -0.894 in test [19] and 0.455 in test [20]. Moreover, the z-score in [2] is -1 (inactive); in [3], -1.32 (inactive); in test [4] it was -1.41 (inactive); in test [6] it was -0.806 (inactive); in [14], 0.0778 (inactive).
